Consider 16 compounds from PubChem BioAssay (NCI).

Common to all, as to assay: NCI-60 one-dose screen, 48 h (100 = growth as untreated, 0 = no growth, -100 = all killed)
Common to all, as to conditions: 10 µM unless noted

For experiment [1], the system named is NCI-H23 lung.
For experiment [2], the system named is NCI-H226 lung.
Experiment [3] concerns NCI-H322M lung.
For experiment [4], the system named is HOP-62 NSCLC.
The subject of experiment [5] is NCI-H460 lung.
The test system of experiment [6] is HOP-92 NSCLC.
Experiment [7] deals with 786-0 renal.
The test system of experiment [8] is COLO 205 colon.
Experiment [9] has as its system DU-145 prostate.
Experiment [10] has as its system K-562 leukemia.
Experiment [11] has as its system MALME-3M melanoma.
Experiment [12] relates to MDA-MB-231 breast.
Experiment [13] has as its system RXF 393 renal.
The subject of experiment [14] is SF-268 CNS.
In experiment [15] the test system is SF-295 CNS.
Experiment [16] has as its system SF-539 CNS.
The test system of experiment [17] is UACC-257 melanoma.
For experiment [18], the system named is M14 melanoma.
Experiment [19] relates to A549/ATCC NSCLC.

The panel holds about 83,000 compounds, 20% with a hit somewhere; the sample as a whole holds those more often.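 Values shown are percent growth following 48 h exposure of cells in 96-well plates to a single concentration of compound; below 10 was considered active.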 A number with no mark means an inactive call. Active and inactive are the calls of the source.

For `COc1ccc(OC)c(CCn2cncc2-c2c[nH]c3cc(Br)ccc23)c1`, the growth was 30.1% in [1]; 41.5% in experiment [2]; 87.1% in experiment [3]; 38% in experiment [4]; 36.7% in experiment [5]; 20.6% in experiment [6]. Besides, the growth in experiment [7] is 59.5%; in [8], 7.59% (active); in experiment [9] it was 63.3%; in [10], 7.3% (active); in [11], 37.7%; in experiment [12] it was 48.7%. Moreover, the growth in experiment [13] is 51.9%; in [14], 45.6%; in [15] it was 18.4%; in [16], 56.3%; in experiment [17] it was 29.9%; in experiment [18], 26.4%.

Take `Cc1cc(=O)oc2cc(OCCn3c(C)nn(-c4ccc(Cl)cc4)c3=O)ccc12`: the growth in experiment [1] was 45.8%; in experiment [2], 50.1%; in [3], 58.7%; in experiment [4] it was 27.4%; in [5] it was 17.2%; in experiment [6], 47.4%. Moreover, the growth in experiment [7] was 32.9%; in experiment [8], 10.6%; in experiment [9], 21.6%; in [10], 16.3%; in [11], 32.9%; in [12], 47.5%. The growth in experiment [13] was 37.4%; in experiment [14] it was 50.3%; in [15] it was 14%; in experiment [16] it was 29.5%; in experiment [17], 22.5%; in [18] it was 14.7%.

As for `O=C(Nc1ccccc1OC(=O)c1ccccc1)c1ccccc1`, the growth in experiment [1] is 70.6%; in experiment [2], 104%; in experiment [3], 72.3%; in experiment [4] it was 85.2%; in experiment [5] it was 98.1%; in experiment [6], 89.5%. For the same compound, the growth in experiment [7] was 96%; in experiment [8], 108%; in [9], 112%; in [10], 25.2%; in experiment [11], 93.9%; in experiment [12] it was 56.1%. Also, the growth was 121% in experiment [13]; 47.3% in experiment [14]; 109% in experiment [15]; 95.7% in experiment [16]; 63.8% in [17]; 102% in [18].

Consider `Cc1cc(-c2ccccc2)cc(C)n1`, for which the growth in [1] was 103%; in [2] it was 102%; in experiment [3] it was 105%; in experiment [4], 112%; in [5] it was 112%; in experiment [6] it was 95.4%. The growth in [7] is 99%; in experiment [8], 120%; in experiment [9], 125%; in [10], 98%; in experiment [12], 101%; in experiment [13] it was 117%. The growth was 111% in experiment [14]; 101% in experiment [15]; 102% in [16]; 108% in [17]; 103% in experiment [18].

Take `O=C1NC(=S)S/C1=C\c1cc(Br)ccc1O`: the growth was 84.7% in [1]; 91.4% in experiment [2]; 92.3% in experiment [3]; 81.6% in [4]; 102% in experiment [5]; 75.7% in [6]. Besides, the growth was 109% in experiment [7]; 95% in experiment [8]; 105% in experiment [9]; 112% in [10]; 71.8% in [11]; 96.7% in experiment [12]. The growth was 115% in [13]; 90.1% in experiment [14]; 111% in [15]; 93.1% in experiment [16]; 105% in experiment [17]; 88.5% in experiment [18].

Regarding `COc1cccc(/C=N/Nc2nc3ccccc3s2)c1OC`, the growth was 101% in experiment [1]; 83.3% in experiment [2]; 76% in experiment [3]; 68.8% in experiment [4]; 34.5% in experiment [5]; 74.5% in experiment [6]. In addition, the growth in [7] was 82.1%; in experiment [8], 71.6%; in experiment [9], 98.3%; in experiment [10], 50.9%; in experiment [11] it was 90.4%; in experiment [12], 86.3%. For the same compound, the growth was 97.9% in experiment [13]; 72.7% in experiment [14]; 85.4% in experiment [15]; 74.2% in experiment [16]; 96.4% in experiment [17]; 91.1% in [18].

For `N#Cc1c(-c2ccccc2)cc(-c2ccccc2)n(CCCCCCC(=O)O)c1=O`, the growth in experiment [1] is 96.7%; in experiment [2], 93.1%; in experiment [3] it was 96.5%; in experiment [4], 94.4%; in experiment [5] it was 102%; in experiment [6], 125%. Further, the growth in [7] was 105%; in experiment [8], 111%; in experiment [9], 116%; in experiment [10] it was 94.3%; in [11], 94.5%; in experiment [12], 94.8%. Moreover, the growth was 92.7% in experiment [13]; 97.8% in experiment [14]; 94.1% in [15]; 97.4% in experiment [16]; 109% in [17]; 101% in experiment [18].

With `Cc1cc(C)nc(NS(=O)(=O)c2ccc(Nc3nc4nc(SCc5ccccc5)nc(-c5ccc(O)cc5)c4c(=O)[nH]3)cc2)n1`, the growth in experiment [1] was 106%; in experiment [2] it was 93.8%; in experiment [3] it was 111%; in experiment [4] it was 93.4%; in [5], 107%; in [6], -9.71% (active). Further, the growth is 97% in [7]; 103% in [8]; 136% in [9]; 84.2% in [10]; 67.7% in experiment [11]; 93.8% in experiment [12]. Also, the growth in experiment [13] is 78.6%; in [14], 84%; in experiment [15], 83.3%; in experiment [16], 98.9%; in experiment [17] it was 113%.

As to `O=c1[nH]c(SCc2ccccc2)nc2nc(Nc3ccc(NC(=S)Nc4ccccc4)cc3)nc(-c3ccc(O)cc3O)c12`, the growth in [1] was 97.3%; in experiment [2] it was 93.2%; in experiment [3] it was 121%; in [4] it was 102%; in experiment [5], 103%; in experiment [6], -2.6% (active). Further, the growth in experiment [7] is 94.7%; in experiment [8] it was 98.2%; in experiment [9] it was 112%; in [10], 90.6%; in [11] it was 75%; in [12], 98%. Further, the growth in experiment [13] was 66.2%; in experiment [14], 92.6%; in [15], 101%; in [16], 91.8%; in experiment [17], 109%.

`Nc1nc2c(nnn2Cc2ccc(Cl)c(Cl)c2)c(=O)[nH]1`: the growth was 104% in experiment [1]; 96.5% in experiment [2]; 82.4% in experiment [3]; 90.4% in [4]; 104% in [5]; 75.5% in experiment [6]. The growth in experiment [7] is 97.3%; in [8], 98.5%; in [9], 116%; in [10] it was 83.3%; in [11] it was 107%; in experiment [12], 94.5%. In addition, the growth in [13] was 107%; in experiment [14] it was 96.6%; in [16], 98.3%; in experiment [17], 98.9%; in [18], 103%.

As for `FC(F)(F)c1cc(-c2nnc3n2N=C(N2CCCC2)CS3)cc(C(F)(F)F)c1`, the growth in experiment [1] was 62.7%; in [2], 58.4%; in experiment [3], 99%; in experiment [4], 37.7%; in experiment [5], 58.1%; in [6], 37.4%. Moreover, the growth in experiment [19] is 60.4%; in experiment [8], 98.1%; in experiment [9] it was 86.8%; in [10], 70.7%; in experiment [11] it was 83.4%; in experiment [12] it was 59.6%. The growth in [14] was 74.9%; in [15], 45.9%; in experiment [16], 30%; in experiment [17] it was 93.2%; in experiment [18], 100%.

As to `Fc1ccc(-c2nn3c(-c4cc(C(F)(F)F)cc(C(F)(F)F)c4)nnc3s2)cc1`, the growth is 45.5% in [1]; 6.11% (active) in [2]; 56.3% in experiment [3]; -11.5% (active) in [4]; 4.16% (active) in experiment [5]; -20.5% (active) in experiment [6]. For the same compound, the growth is 33.3% in [19]; 73.1% in experiment [8]; 87.1% in experiment [9]; 68.8% in experiment [10]; 43.8% in experiment [11]; 39.5% in experiment [12]. Besides, the growth in [14] was 37.3%; in experiment [15], 38.4%; in experiment [16], 39.7%; in experiment [17], 76.7%; in experiment [18] it was 64.6%.

`C/C(=C\CCc1ccoc1)CC/C=C(\C)CCCNc1ccc(F)cc1`: the growth is 100% in [1]; 88.5% in experiment [2]; 85.4% in experiment [3]; 93.6% in [4]; 92.7% in [5]; 96.3% in experiment [6]. In addition, the growth in [7] was 95.1%; in experiment [8] it was 98.1%; in [9], 101%; in [10], 68.6%; in [11] it was 88.2%; in experiment [12] it was 72.9%. The growth in [13] was 101%; in experiment [14], 90.1%; in experiment [15] it was 102%; in [16] it was 89.6%; in [17] it was 99.7%; in experiment [18] it was 103%.

With `COC(=O)CC1=C(c2ccc([N+](=O)[O-])cc2)CCC1=O`, the growth in [1] is 100%; in experiment [2], 94%; in experiment [3] it was 115%; in experiment [4], 102%; in experiment [5], 103%; in [6] it was 89.5%. Moreover, the growth was 104% in experiment [7]; 98.2% in experiment [8]; 101% in experiment [9]; 98.7% in experiment [10]; 102% in experiment [12]; 110% in experiment [13]. The growth in experiment [14] was 101%; in [15] it was 100%; in experiment [16], 97%; in experiment [17] it was 109%; in experiment [18], 109%.

Regarding `COC(=O)[C@H](Cc1cnc[nH]1)NC(=O)[C@@H](NC(=O)Nc1cc(C(F)(F)F)cc(C(F)(F)F)c1)C(C)C`, the growth in [1] is -70.6% [100 µM] (active); in [2], -44.1% [100 µM] (active); in experiment [3], -94.9% [100 µM] (active); in [4] it was -92.5% [100 µM] (active); in [5], -42.5% [100 µM] (active); in experiment [6] it was -96.7% [100 µM] (active). In addition, the growth in experiment [7] was -90.7% [100 µM] (active); in experiment [8], -82.6% [100 µM] (active); in experiment [9] it was -100% [100 µM] (active); in experiment [10] it was -46% [100 µM] (active); in [11], -94.4% [100 µM] (active); in experiment [12], -95.9% [100 µM] (active). Moreover, the growth is -89.3% [100 µM] (active) in [13]; -92.7% [100 µM] (active) in [14]; -95.7% [100 µM] (active) in experiment [16]; -87.6% [100 µM] (active) in experiment [17]; -89% [100 µM] (active) in experiment [18].

With `COc1ccc(/C=C2/SC(=Nc3c(C)nn(-c4ccccc4)c3N)NC2=O)cc1`, the growth in [1] is 38.3%; in experiment [2] it was 51.1%; in [3], 39.1%; in experiment [4], 53%; in [5], 17.7%; in experiment [6] it was 53.7%. Also, the growth is 40.5% in experiment [7]; 43.7% in experiment [8]; 43.6% in [9]; 15.2% in experiment [10]; 66.3% in [12]; 83.6% in [13]. The growth in experiment [14] is 58.8%; in [15], 8.06% (active); in experiment [16] it was 23.6%; in experiment [17], 59%; in experiment [18], 17.2%.
